Bioassay records from PubChem BioAssay.
Hits are enriched below; roughly 2.6% of the tested compounds scored in any of these assays.
SIAE inh: human SIAE inhibition, primary screen; 370,000 tested, 0.69% active; SIAE FP-Rh probe binding, fluorescence polarization; inhibition, % at 9.66 µM;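 active = inhibition above a cutoff: mean of compounds within the control limits plus 3 SD of those, cut at about 17% in these data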;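 note: 0% = plate median of compound wells and 100% = probe without SIAE protein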
Fam108B inh: counter-screen for RBBP9 inhibitors: inhibitors of mouse Fam108B; recombinant Fam108B, FP-Rh probe fluorescence polarization; inhibition, % at 9.51 µM; 300,000 tested, 0.33% active; AID 1947;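 active = inhibition above the screen mean inhibition plus 3 SD, computed separately per campaign, cut at about 18% in these data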;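 note: inhibitors lower polarization as less probe binds the enzyme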
PAD4 inh: PAD4 (human) enzyme inhibition | recombinant PAD4, RCA probe fluorescence polarization | inhibition, % at 6.36 µM | Q9UM07 | 330,000 tested, 0.41% active;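 active = percent inhibition above a cutoff equal to the mean of all tested compounds plus 3 SD, cut at about 15% in these data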;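 note: 0% = PAD4 with RCA probe and DMSO and 100% = probe without PAD4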
Target sequence (Q9UM07 whole entry, looked up): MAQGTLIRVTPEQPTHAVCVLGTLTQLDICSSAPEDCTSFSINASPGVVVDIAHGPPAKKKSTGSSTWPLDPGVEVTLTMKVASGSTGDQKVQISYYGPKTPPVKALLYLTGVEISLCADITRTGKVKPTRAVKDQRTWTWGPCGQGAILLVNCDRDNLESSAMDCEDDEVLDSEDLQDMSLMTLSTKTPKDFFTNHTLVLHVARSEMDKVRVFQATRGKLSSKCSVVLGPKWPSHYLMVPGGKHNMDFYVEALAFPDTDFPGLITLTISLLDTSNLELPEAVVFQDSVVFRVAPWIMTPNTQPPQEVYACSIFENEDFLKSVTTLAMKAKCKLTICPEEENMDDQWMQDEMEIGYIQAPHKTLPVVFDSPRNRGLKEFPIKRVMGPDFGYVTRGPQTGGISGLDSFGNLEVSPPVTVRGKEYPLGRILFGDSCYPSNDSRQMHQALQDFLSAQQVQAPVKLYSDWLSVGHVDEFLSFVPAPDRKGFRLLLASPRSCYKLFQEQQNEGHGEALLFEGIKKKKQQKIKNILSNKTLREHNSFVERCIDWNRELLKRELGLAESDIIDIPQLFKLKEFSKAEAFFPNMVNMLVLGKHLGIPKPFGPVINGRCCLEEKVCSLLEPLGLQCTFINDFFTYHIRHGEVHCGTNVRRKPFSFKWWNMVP
PME-1 primary: blocks human protein phosphatase methylesterase 1 | Q9Y570 | recombinant PME-1, FP-Rh probe fluorescence polarization | inhibition, % at 5.9 µM | 320,000 tested, 0.53% active;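 active = inhibition above the campaign mean of all compounds plus 3 SD, cut at about 26% in these data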;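 note: competitive labeling of PME-1 active site by serine hydrolase directed probe; 0% = PME-1 with DMSO and 100% = wells lacking PME-1 enzyme; inhibitors block probe labeling so polarization falls and inhibition rises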
TCR CD3 inh: blocks the human TCR-CD3 interaction; TAMRA-labeled TCR probe fluorescence, biochemical; inhibition, % at 9.4 µM; 360,000 tested, 0.37% active; AID 651800; in the data active = inhibition above about 19%;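 note: recombinant mutant TCR 2C K166C tagged with TAMRA read by polarization; 0% = receptor in buffer alone and 100% = receptor with positive control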
PRMT1 inh: blocks human protein arginine methyltransferase 1. 370,000 tested, 1.3% active. inhibition, % at 2.79 µM. recombinant PRMT1, activity-based probe fluorescence polarization. AID 652257. Q99873;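 active = inhibition above about 21% made by adding two undisclosed values, limit read from the data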
* marks the source's active call; other numbers are inactive results; nt = no result shown.

SMILES	SIAE inh	Fam108B inh	PAD4 inh	PME-1 primary	TCR CD3 inh	PRMT1 inh
CCOc1cc(C(=O)N2CCN=C2SC)cc(OCC)c1OCC	-2	-4	-1	-1	6	24*
CC(C)c1ccc2c(c1)C1(NN=C(c3ccccc3)S1)C(=O)N2 (stereo not given)	4	7	1	33*	-1	5
COc1ccc2nc(NNC(=O)c3cc(=O)c4ccccc4o3)sc2c1	12	1	-1	7	-1	22*
N#CC(C#SN)=C1CCCCC1	2	-1	2	-1	5	24*
Cc1ccc(C(=O)NCCCNC(=O)c2ccco2)cc1	-2	0	-1	-1	-2	-6
CC(=O)OCCCN1C(=O)CCC12CCC(C)CC2 (stereo not given)	6	nt	nt	nt	nt	3
CCC(=O)Nc1ccc2c(c1)C(=O)N(C)[C@@H]1CC[C@@H](CC(=O)OC)O[C@H]1CO2	-9	nt	nt	nt	nt	-1
CSc1nnc(-c2ccco2)c(-c2ccco2)n1	14	10	-2	-7	14	59*
CCNc1ccc(Br)cc(C(=O)/C=C/c2ccc3c(c2)OCO3)c1=O	12	9	6	7	7	38*
NC(=O)C1=CN([C@@H]2O[C@H](COP(=O)(O)OP(=O)(O)OC[C@H]3O[C@@H](n4cnc5c(N)ncnc54)[C@H](O)[C@@H]3O)[C@@H](O)[C@H]2O)C=CC1	1	nt	nt	nt	nt	4
CCC(Sc1ccc(C(=O)O)cc1)C(=O)O (stereo not given)	-3	-1	-5	2	4	0
CS(=O)(=O)N1N=C(c2ccco2)CC1c1ccc(Cl)cc1 (stereo not given)	6	2	-6	7	3	4
CCOC(=O)[C@]12CCCCC/C=C\1N(Cc1ccc(OC)cc1)C(=O)[C@H]2CC(=O)N1CCN(C(=O)c2ccco2)CC1	6	nt	nt	nt	nt	1
Cc1ccc(NC(=O)CSc2ncnc3ccccc23)cc1S(=O)(=O)N1CCCCC1	-37	-2	10	13	5	23*
COC(=O)[C@]12C[C@H](CC(=O)N3CCCC3)C(=O)N(CCc3ccc(OC)c(OC)c3)C1=C[C@H](C(C)C)O[C@@H]2C1CC1	-1	nt	nt	nt	nt	4
Cc1cc(NC(=S)Nc2cccc3ccccc23)n[nH]1	2	-2	-1	0	3	23*
CCNC(=O)N(C)[C@H]1C[C@H]2c3[nH]c4cccc(-c5cccc(F)c5)c4c3CCN2C(=O)[C@H]1[C@H](C)O	4	nt	nt	nt	nt	3
O=C(CSc1nnc(-c2ccccn2)n1-c1ccc(Cl)cc1)Nc1ccc2c(c1)OCCO2	0	nt	nt	nt	nt	0
Cc1ccc(C2C3CN(C(C)C)CC=C3C(C#N)=C(N)C2(C#N)C#N)cc1 (stereo not given)	1	1	12	3	8	40*
Cc1ccc2[nH]c3c(c2c1)CN(C(=O)CN1CCN(C(=O)c2ccco2)CC1)CC3	3	2	-10	-1	-7	21*
CCN(CC)CCn1c(SCC(=O)NCCC2=CCCCC2)nc2c(sc3ccccc32)c1=O	-4	8	4	-2	1	22*
CS(=O)(=O)Nc1ccc(C(=O)NCCc2ccccc2)cc1	19*	5	1	-1	1	-2
Cc1occc1-c1nnc(SCC(=O)Nc2ccc3ncccc3c2)n1-c1ccccc1	-5	nt	nt	nt	nt	7
CC1=NN(c2ccccc2)C(=O)/C1=C\c1ccc(Oc2ccc([N+](=O)[O-])cc2[N+](=O)[O-])cc1	10	6	51*	9	1	10
COCCCNC(=O)C[C@H]1C[C@@]2(C(=O)OC)C(=C[C@H](C3CCCC3)O[C@@H]2C)N(Cc2cccc3ccccc23)C1=O	-4	nt	nt	nt	nt	-7
SMILES	SIAE inh	Fam108B inh	PAD4 inh	PME-1 primary	TCR CD3 inh	PRMT1 inh
Cc1cccc(-n2nc3c(c2NC(=O)c2ccco2)CSC3)c1C	-7	-3	-4	-15	-5	30*
O=C(CSc1n[nH]c(Cc2ccccc2)n1)Nc1ccccc1Br	2	6	1	3	3	24*
Cc1cc(NC(=O)CSc2nc3ccccc3c(=O)n2C2CCCC2)no1	4	1	2	27*	-3	2
COc1ccc(NC(=O)Nc2ccc3c(c2)C(=O)N([C@H](C)CO)C[C@H](C)[C@@H](CN(C)Cc2ccc(Cl)c(Cl)c2)OCCCC[C@@H](C)O3)cc1	21*	nt	nt	nt	-9	1
CCN(CC)c1ccc(/C=C(\C#N)c2ccccn2)cc1	nt	0	1	7	nt	nt
CC(C(=O)N(C)C1CCS(=O)(=O)C1)N1C(=O)/C(=C/c2ccco2)SC1=S (stereo not given)	4	-4	-9	-8	1	24*
COc1cccc(/C=C2\CC3(OC(=O)C4CCCCC4)CCCN2C3)c1 (stereo not given)	-1	nt	nt	nt	nt	0
CCOC(=O)N1CCN(C(=O)C[C@H]2C(=O)N(CCCOC)C3=CCCCC[C@]32C(=O)OC)CC1	15	nt	nt	nt	nt	-1
COC(=O)C1=C(C)NC(=O)/C1=C\N(C)C	10	4	-1	0	16	25*
CC1(C)Cc2c(c(-c3ccco3)nc3sc4c(NCCCO)ncnc4c23)CO1	-14	1	-3	1	5	18
CC(=O)c1cccc(CN2CCCC(C(=O)Nc3cccc(-n4cccn4)c3)C2)c1 (stereo not given)	1	-3	-2	8	-1	22*
O=C(NCCc1ccccc1)OCc1cn(-c2ccccc2Cl)nn1	-4	nt	nt	nt	nt	1
Cc1cc(C)cc(OCC(C)CN2CCC(C(O)(c3ccccc3)c3ccccc3)CC2)c1 (stereo not given)	-4	nt	nt	nt	nt	2
c1ccn(-c2ccc(-c3noc(CCc4ccncc4)n3)cc2)c1	7	nt	nt	nt	nt	-5
O=C(CCc1c[nH]c2ccccc12)NCc1cccc(Cl)c1	3	-1	-7	-2	-7	2
COc1cc(OC)cc(-c2nnc(Sc3ccc(C=O)cc3[N+](=O)[O-])o2)c1	nt	14	26*	5	nt	nt
COc1cccc2[nH]c(C(=O)NCC3CCCO3)cc12 (stereo not given)	3	-4	-6	0	2	-3
CS(=O)(=O)N1N=C(c2ccccc2)CC1c1ccc2c(c1)OCO2 (stereo not given)	-25	-7	-10	28*	-20	-5
CCCCN(CCCC)CCNC(=O)c1cn(CC)c2ccc(S(=O)(=O)N(C)C3CCCCC3)cc2c1=O	-6	1	1	82*	-1	2
Cc1ccc(N=Cc2nc(/C=C/c3cccc([N+](=O)[O-])c3)oc2O)cc1	-2	-1	0	27*	-6	-2
